Hits are enriched below; roughly 0.74% of the tested compounds scored in any of these assays.
DTT redox prof: compounds producing H2O2 with reducing agent – biochemical, NIH compound library profiling, artefact control for MLSCN library redox annotation, primary screen | DTT-dependent redox cycling H2O2, phenol red/HRP absorbance; 100% = 100 µM peroxide control, 0% = buffer | activation, % at 10 µM | 200,000 compounds, 0.03% hits;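 active = activation of at least 50% relative to the plate's high and low controls in the primary single-dose screen; inactive = activation below 50%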;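 note: compound incubated with DTT at 0.8 mM final as the reducing agent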
Efa HMGR inh: inhibitors of E. faecalis class II HMGR, primary screen, biochemical, Enterococcus faecalis; HMG-CoA reductase (Enterococcus faecalis, mvaE); purified E. faecalis HMGR, NADPH absorbance 340 nm kinetic; inhibition, % at 10 µM; 190,000 compounds, 0.41% hits;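 active = inhibition above a set limit, the median over all tested compounds plus 3 SD, cut at about 9.5% in these data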;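 note: enzyme runs in reverse so mevalonate oxidation gives rising NADPH absorbance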
pCIP destab: p/CIP-EGFP fusion destabilizers, primary screen, fluorescence, F442A cells; Q05BA5; 16 h; decrease of EGFP signal, % at 10 µM; 290,000 compounds, 0.01% hits; AID 1984, 2009;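 active = EGFP signal decrease of at least 30% at 10 µM or well 3 SD below plate mean, unless failing retest; inactive = the rest, including hits failing retest or dose response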
TbHK1 inh: Trypanosoma brucei hexokinase 1 inhibitors, primary screen, biochemical, G6PDH-coupled NADH absorbance, MLSCN library | recombinant TbHK1, G6PDH-coupled NADH A340 | inhibition, % at 10 µM | 220,000 compounds, 0.11% hits;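 active = inhibition of 50% or more in the single-dose primary screen; inactive = inhibition below 50%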
p97 ATPase inh: inhibitors of human p97 ATPase, primary screen, biochemical. Transitional endoplasmic reticulum ATPase (Homo sapiens), P55072. recombinant p97 ATPase, Kinase-Glo ATP luminescence, 3 h. inhibition, % at 8 µM. 220,000 compounds, 0.42% hits; in the data active = inhibition above about 15%
Target sequence (P55072 whole entry, looked up): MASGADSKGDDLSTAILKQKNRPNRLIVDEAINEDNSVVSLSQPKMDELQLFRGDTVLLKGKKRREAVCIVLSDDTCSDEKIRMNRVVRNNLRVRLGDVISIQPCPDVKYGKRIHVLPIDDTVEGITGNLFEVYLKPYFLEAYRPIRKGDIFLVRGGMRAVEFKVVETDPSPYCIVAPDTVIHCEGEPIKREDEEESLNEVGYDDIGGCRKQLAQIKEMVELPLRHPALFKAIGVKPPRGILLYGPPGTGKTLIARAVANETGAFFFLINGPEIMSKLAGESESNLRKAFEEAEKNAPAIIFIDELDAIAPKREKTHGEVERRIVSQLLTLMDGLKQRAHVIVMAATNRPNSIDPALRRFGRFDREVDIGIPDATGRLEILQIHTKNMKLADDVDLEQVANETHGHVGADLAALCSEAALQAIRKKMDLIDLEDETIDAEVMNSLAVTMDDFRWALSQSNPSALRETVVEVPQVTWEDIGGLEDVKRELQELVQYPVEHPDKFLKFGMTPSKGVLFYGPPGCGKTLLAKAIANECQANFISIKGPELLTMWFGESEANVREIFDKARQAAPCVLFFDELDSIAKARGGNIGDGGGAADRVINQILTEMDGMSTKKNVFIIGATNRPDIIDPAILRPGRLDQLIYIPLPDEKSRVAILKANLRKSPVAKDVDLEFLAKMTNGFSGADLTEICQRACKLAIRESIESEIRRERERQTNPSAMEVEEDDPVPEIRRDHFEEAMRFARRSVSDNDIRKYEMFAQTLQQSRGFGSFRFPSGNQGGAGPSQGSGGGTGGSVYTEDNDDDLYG
Furin inh: human furin inhibitors, primary screen, biochemical, fluorescence intensity. P09958. purified furin, fluorogenic substrate cleavage. inhibition, % at 20 µM or 30 µM. 220,000 compounds, 0.061% hits; in the data active = inhibition above about 25%
G6PDH ctr: Leuconostoc G6PDH inhibition, confirmation, counter-screen for TbHK1 inhibitor project, biochemical, DPI cherry-picked compounds, single concentration | shares compounds with TbHK1 inh | purified G6PDH, NADH absorbance, 1 h | inhibition, % at 10 µM | 210 compounds, 7% hits;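 active = at least 50% inhibition in the glucose-6-phosphate dehydrogenase coupled counterscreen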
TbHK1 confirm: TbHK1 inhibitor retest, confirmation, biochemical, DPI cherry-picked primary actives; shares compounds with TbHK1 inh; recombinant TbHK1, G6PDH-coupled NADH A340 absorbance; inhibition, % at 10 µM; 210 compounds, 10% hits; AID 2560, 2010;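 active = inhibition of at least 50% in both of the two screening runs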
A number is an active result.

What do the screens show for `COc1ccc(C(=O)NCc2ccc3c(c2)cc(C)n3C)cc1OC`?
DTT redox prof: inactive; Efa HMGR inh: inactive; pCIP destab: inactive; TbHK1 inh: inactive; p97 ATPase inh: inactive; Furin inh: inactive

What do the screens show for `CCOC(=O)N1CCN(C(=O)c2ccc3c(Cl)c4c(nc3c2)CCCC4)CC1`?
pCIP destab: inactive

How did C#CCOCCOCCOCCNc1nc(N2CCN(C(=O)C(Cc3ccc(O)cc3)n3cc(C(N)CC(C)C)nn3)CC2)nc(N2CCN(C(=O)C(Cc3cc4ccccc4[nH]3)n3cc(C(N)C(C)CC)nn3)CC2)n1 (stereo not drawn) do in these assays?
DTT redox prof: inactive; Efa HMGR inh: inactive; pCIP destab: inactive; TbHK1 inh: inactive; p97 ATPase inh: inactive; Furin inh: inactive

How did COc1cc(/C=N/N=C2/C(=O)Nc3ccccc32)ccc1O do in these assays?
DTT redox prof: inactive; Efa HMGR inh: inactive; pCIP destab: inactive; TbHK1 inh: inactive; p97 ATPase inh: inactive; Furin inh: inactive

Results for CC(=O)Nc1nc2ccccc2n1CCOc1ccccc1Cl ?
DTT redox prof: inactive; Efa HMGR inh: inactive; pCIP destab: inactive; TbHK1 inh: 52.3; p97 ATPase inh: inactive; Furin inh: inactive; G6PDH ctr: inactive; TbHK1 confirm: inactive

Results for Cc1cc(=O)[nH]c(N/N=C/c2c(O)n(-c3ccccc3)c(=O)c3ccccc23)n1 ?
DTT redox prof: inactive; Efa HMGR inh: inactive; pCIP destab: inactive; TbHK1 inh: 55.6; p97 ATPase inh: inactive; Furin inh: inactive; G6PDH ctr: inactive; TbHK1 confirm: inactive

Results for Cc1ccc(N2CC(C(=O)Nc3nnc(SCCN4CCOCC4)s3)CC2=O)cc1C (stereo not drawn) ?
pCIP destab: inactive

Results for CCOC(=O)c1c(C)[nH]c(C(=O)COC(=O)CCS(=O)(=O)c2ccc(C)cc2)c1C ?
Efa HMGR inh: inactive; pCIP destab: inactive; TbHK1 inh: inactive; p97 ATPase inh: inactive; Furin inh: inactive

Results for Cc1ccc(C)c(N2CCN(C(=O)CN3C(=S)NC(C)(C)CC3C)CC2)c1 (stereo not drawn) ?
DTT redox prof: inactive; Efa HMGR inh: inactive; pCIP destab: inactive; TbHK1 inh: inactive; p97 ATPase inh: inactive; Furin inh: inactive

Results for Cn1c(SCc2cccc(F)c2)nnc1-c1ccccn1 ?
DTT redox prof: inactive; Efa HMGR inh: inactive; pCIP destab: inactive; TbHK1 inh: 55.5; p97 ATPase inh: inactive; Furin inh: inactive; G6PDH ctr: inactive; TbHK1 confirm: inactive

How did COC(=O)C1(S(=O)(=O)c2ccc(C)cc2)CCOCC1 do in these assays?
DTT redox prof: inactive; Efa HMGR inh: inactive; pCIP destab: inactive; TbHK1 inh: 62.2; p97 ATPase inh: inactive; Furin inh: inactive; G6PDH ctr: inactive; TbHK1 confirm: inactive

Results for COc1cc(NS(=O)(=O)c2ccc(NC(=O)Cc3ccccc3)cc2)nc(OC)n1 ?
pCIP destab: inactive

Results for CC(=O)C1C(c2ccc(F)cc2)NC(=O)NC1(O)C(F)(F)F (stereo not drawn) ?
DTT redox prof: inactive; Efa HMGR inh: inactive; pCIP destab: inactive; TbHK1 inh: 50.6; p97 ATPase inh: inactive; Furin inh: inactive; G6PDH ctr: inactive; TbHK1 confirm: inactive

How did CCOCCCNC(=O)C(NC(=O)c1cnccn1)c1ccc(C)cc1 (stereo not drawn) do in these assays?
DTT redox prof: inactive; Efa HMGR inh: inactive; pCIP destab: inactive; TbHK1 inh: 55.5; p97 ATPase inh: inactive; Furin inh: inactive; G6PDH ctr: inactive; TbHK1 confirm: inactive

How did COc1ccc(CNC2=CC(=O)CC(C)(C)C2)cc1 do in these assays?
DTT redox prof: inactive; Efa HMGR inh: inactive; pCIP destab: inactive; TbHK1 inh: 57.0; p97 ATPase inh: inactive; Furin inh: inactive; G6PDH ctr: inactive; TbHK1 confirm: inactive

Results for O=C(O)CCN=C1CCCc2ccccc2N1 ?
DTT redox prof: inactive; Efa HMGR inh: inactive; pCIP destab: inactive; TbHK1 inh: 53.7; p97 ATPase inh: inactive; Furin inh: inactive; G6PDH ctr: inactive; TbHK1 confirm: inactive

How did CCN(CC)S(=O)(=O)c1ccc(OC)c(NC(=O)CSc2cc(Cl)ccc2Cl)c1 do in these assays?
DTT redox prof: inactive; Efa HMGR inh: inactive; pCIP destab: inactive; TbHK1 inh: inactive; p97 ATPase inh: inactive; Furin inh: inactive

Results for COc1ccc(C2(C)NC(=O)N(Cc3cc(Cl)cc4c3OCOC4)C2=O)cc1OC (stereo not drawn) ?
DTT redox prof: inactive; Efa HMGR inh: inactive; pCIP destab: inactive; TbHK1 inh: 52.9; p97 ATPase inh: inactive; Furin inh: inactive; G6PDH ctr: inactive; TbHK1 confirm: inactive

Results for COc1ccc(CCNC(=O)c2ccc(CS(=O)Cc3ccc(Cl)cc3)o2)cc1OC (stereo not drawn) ?
pCIP destab: inactive

How did O=C1OC(N2CCN(C(=O)C3CCCO3)CC2)c2ccccc21 (stereo not drawn) do in these assays?
DTT redox prof: inactive; Efa HMGR inh: inactive; pCIP destab: inactive; TbHK1 inh: 62.8; p97 ATPase inh: inactive; Furin inh: inactive; G6PDH ctr: inactive; TbHK1 confirm: inactive

How did CCN1CCCC1Cn1cnc2c([nH]c3ccc(OC)cc32)c1=O (stereo not drawn) do in these assays?
pCIP destab: inactive; TbHK1 inh: inactive; p97 ATPase inh: inactive; Furin inh: inactive

What do the screens show for `NC(=O)C1CCN(C(=O)CN(c2cccc(C(F)(F)F)c2)S(=O)(=O)c2ccccc2)CC1`?
DTT redox prof: inactive; Efa HMGR inh: inactive; pCIP destab: inactive; TbHK1 inh: 51.7; p97 ATPase inh: inactive; Furin inh: inactive; G6PDH ctr: inactive; TbHK1 confirm: inactive

How did CCc1cccc(NC(=O)NC2CCCCC2)c1 do in these assays?
DTT redox prof: inactive; Efa HMGR inh: inactive; pCIP destab: inactive; TbHK1 inh: 59.8; p97 ATPase inh: inactive; Furin inh: inactive; G6PDH ctr: inactive; TbHK1 confirm: inactive

Results for Cc1ccc(NC(=O)c2cccc(S(=O)(=O)N3CCN(c4ccc(F)cc4)CC3)c2)nc1 ?
pCIP destab: inactive

Results for O=C(C1CCCO1)N1CCN(c2ncccn2)CC1 (stereo not drawn) ?
DTT redox prof: inactive; Efa HMGR inh: inactive; pCIP destab: inactive; TbHK1 inh: 56.3; p97 ATPase inh: inactive; Furin inh: inactive; G6PDH ctr: inactive; TbHK1 confirm: inactive

How did COc1ccc(OC)c2sc(NC(=O)CCSc3ccccc3)nc12 do in these assays?
DTT redox prof: inactive; Efa HMGR inh: inactive; pCIP destab: inactive; TbHK1 inh: inactive; p97 ATPase inh: inactive; Furin inh: inactive
